The values below come from PubChem BioAssay (NCI).

Among the test systems are T-47D breast; BT-549 breast; SW-620 colon; MCF7 breast; HCT-116 colon; HCC-2998 colon; KM12 colon; MDA-MB-435 melanoma.
Common to all, as to assay: NCI-60 one-dose screen, 48 h (100 = growth as untreated, 0 = no growth, -100 = all killed)
Details in all cases: 10 µM unless noted

Compounds without any hit were thinned out: in the full panel of roughly 83,000, 20% have a hit.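 Values shown are percent growth following 48 h exposure of cells in 96-well plates to a single concentration of compound; below 10 was considered active.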 A number with no mark means an inactive call. The source made the active and inactive calls.

`C=C[C@@H]1C[C@@H]2Cc3ccccc3N1O2`: the growth in the assay with T-47D breast is 110%; in the assay on BT-549 breast it was 114%; with SW-620 colon, 102%; in the assay on MCF7 breast, 111%; in the assay on HCT-116 colon, 101%; in the assay with HCC-2998 colon, 114%. The growth in the assay on KM12 colon is 110%.

Turning to `COc1cccc(CC(C)=C(c2ccc(OCCN(C)C)cc2)c2ccc(OCCN(C)C)cc2)c1`, the growth is -72.7% (active) in the assay on T-47D breast; 72.2% in the assay with BT-549 breast; -61.6% (active) with SW-620 colon; -55.7% (active) in the assay on MCF7 breast; -74.3% (active) with HCT-116 colon; -15.3% (active) in the assay with HCC-2998 colon. Moreover, the growth with KM12 colon is -1.23% (active).

Turning to `CC(C)(C)OC(=O)NC(CSCc1ccccc1)C(=O)ON1C(=O)CCC1=O` (stereo not given), the growth is 93.9% in the assay with T-47D breast; 117% in the assay on BT-549 breast; 105% with SW-620 colon; 98.4% in the assay on MCF7 breast; 92.5% in the assay on HCT-116 colon; 101% with HCC-2998 colon. In addition, the growth in the assay with KM12 colon was 109%.

Take `COC(=O)C1CCCN1C(=O)[C@@H]1CCCN1C(=O)[C@H](Cc1c[nH]c2ccccc12)NC(=S)Nc1cc(C(F)(F)F)cc(C(F)(F)F)c1` (stereo not given in full): the growth in the assay on T-47D breast was 49.8%; in the assay with BT-549 breast, 70.3%; with SW-620 colon it was 69.9%; in the assay on MCF7 breast, 38.8%; in the assay on HCT-116 colon, 37.3%; with HCC-2998 colon, 15%. The growth with KM12 colon was 25.2%.

`COc1ccc(Nc2nn3c(C)cc(C)nc3c2C(=O)Nc2ccc(C)cc2)c(OC)c1`: the growth was 87.7% in the assay with T-47D breast; 96.2% in the assay on BT-549 breast; 105% in the assay with SW-620 colon; 101% in the assay on MCF7 breast; 99% with HCT-116 colon; 94.2% with HCC-2998 colon. Besides, the growth in the assay on KM12 colon was 100%.

With `C/C=C(\C)C(C(=O)NC1CCCCC1)N(C(=O)C1CCc2cc(F)ccc2O1)c1ccc(Cl)cc1` (stereo not given), the growth in the assay on T-47D breast is 95.2%; in the assay on BT-549 breast, 98.3%; in the assay on SW-620 colon, 103%; in the assay on MCF7 breast, 99.1%; in the assay with HCT-116 colon it was 103%; in the assay with HCC-2998 colon it was 94.9%. Further, the growth with KM12 colon is 111%.

Take `CCN(CC)CCOC(=O)C(c1ccccc1)(c1ccccc1)C(C)C`: the growth with T-47D breast was 86%; with MDA-MB-435 melanoma, 90.8%; in the assay with SW-620 colon, 97.3%; in the assay on HCT-116 colon, 92.2%; in the assay with HCC-2998 colon it was 96.9%; in the assay on KM12 colon, 90.7%.

For `CCN(CC)CCC(CNc1ccnc2cc(Cl)ccc12)c1ccccc1` (stereo not given), the growth in the assay with T-47D breast was 71%; with MDA-MB-435 melanoma it was -2.6% (active); in the assay with SW-620 colon it was 62.3%; in the assay on MCF7 breast it was 26.3%; with HCT-116 colon, 28.3%; in the assay on HCC-2998 colon, 68.2%. Moreover, the growth with KM12 colon is 84.1%.

Consider `COc1ccc(-c2cc(-c3ccccc3)nc(SCCCC(=O)NO)n2)cc1OC`, for which the growth in the assay on T-47D breast was 2.62% (active); with MDA-MB-435 melanoma, 9.02% (active); in the assay on SW-620 colon, 12.5%; with MCF7 breast, 4.19% (active); with HCT-116 colon, 5.58% (active); in the assay on HCC-2998 colon, 34.7%. Moreover, the growth in the assay on KM12 colon was 13.1%.

Consider `c1cc(C2=N[C@@H]3c4ccccc4C[C@@H]3O2)nc(C2=N[C@@H]3c4ccccc4C[C@@H]3O2)c1`, for which the growth with T-47D breast is 101%; in the assay with MDA-MB-435 melanoma, 104%; in the assay on SW-620 colon, 107%; in the assay on MCF7 breast it was 88.1%; in the assay with HCT-116 colon it was 103%; with HCC-2998 colon it was 104%. Also, in the assay on KM12 colon, the growth was 103%.

On to `CC12CCC3C4(C)COC(c5ccccc5Cl)OC4CCC3(C)C1CC(C1=CCOC1=O)O2` (stereo not given), for which the growth with T-47D breast was 31.1%; with MDA-MB-435 melanoma, 54.2%; in the assay on SW-620 colon it was 84.7%; in the assay with MCF7 breast it was 46.6%; with HCT-116 colon, 40.5%; in the assay on HCC-2998 colon, 77.4%. For the same compound, in the assay on KM12 colon, the growth is 59.9%.

`Cc1ccc(C(=O)NCCCNc2nccc(-n3ccc4cccnc43)n2)cc1`: the growth is 90.6% in the assay with T-47D breast; 104% in the assay with MDA-MB-435 melanoma; 109% in the assay with SW-620 colon; 103% in the assay with MCF7 breast; 93.7% in the assay with HCT-116 colon; 109% in the assay with HCC-2998 colon. Also, in the assay on KM12 colon, the growth is 103%.

For the compound `CC(C)(C)n1cc(-c2ccnc(NCCNS(=O)(=O)c3ccc(F)cc3)c2)c(-c2cccc(O)c2)n1`, the growth in the assay on T-47D breast is 23.7%; in the assay with SW-620 colon it was 11%; in the assay with MCF7 breast it was 28.5%; in the assay with HCT-116 colon, 37.3%; in the assay with HCC-2998 colon it was 31.2%; with KM12 colon, 36.1%.

For `CCCCN(CCCC)C(=O)CC`, the growth in the assay with T-47D breast is 124%; in the assay on MDA-MB-435 melanoma, 104%; with SW-620 colon, 110%; with MCF7 breast it was 93.3%; in the assay on HCT-116 colon, 102%; in the assay with HCC-2998 colon it was 107%. In the assay on KM12 colon, the growth is 106%.

Regarding `Cn1cnc2c(N3CCN(C(=O)OCc4ccc5c(Cl)cc(Cl)c(O)c5n4)CC3)nc(Cl)nc21`, the growth with T-47D breast was 61%; in the assay with MDA-MB-435 melanoma, 67.5%; in the assay with SW-620 colon, 85.9%; in the assay with MCF7 breast, 73%; with HCT-116 colon, 53.1%; in the assay on HCC-2998 colon it was 94.1%. In addition, the growth with KM12 colon was 56.9%.

As to `CC(C)(C)n1cc(-c2ccnc(NCCCNS(=O)(=O)c3ccc(Br)cc3)c2)c(-c2cccc(O)c2)n1`, the growth was 29.9% in the assay on T-47D breast; 39% in the assay on MDA-MB-435 melanoma; 7.75% (active) with SW-620 colon; 7.27% (active) in the assay on MCF7 breast; 22.6% with HCT-116 colon; -56.1% (active) with HCC-2998 colon. The growth in the assay on KM12 colon is 1.78% (active).

As to `O=[N+]([O-])c1ccc(C(c2ccccc2)c2ccccc2)cc1`, the growth with T-47D breast was 109%; in the assay with MDA-MB-435 melanoma, 99.5%; with SW-620 colon, 87.5%; in the assay on MCF7 breast it was 84.9%; with HCT-116 colon, 70.4%; in the assay with HCC-2998 colon, 92%. Moreover, in the assay on KM12 colon, the growth was 90.9%.

Regarding `CC(C)(C)n1cc(-c2ccnc(NCCCNS(=O)(=O)c3ccc(Cl)cc3)c2)c(-c2cccc(O)c2)n1`, the growth is 5.38% (active) in the assay with T-47D breast; 15.6% in the assay on MDA-MB-435 melanoma; -38% (active) in the assay on SW-620 colon; -12.1% (active) in the assay with MCF7 breast; 6.49% (active) in the assay on HCT-116 colon; -81.5% (active) with HCC-2998 colon. Moreover, in the assay with KM12 colon, the growth is -36.5% (active).

Turning to `COc1ccc(S(=O)(=O)n2ccc(-c3ccc4c(c3)CCC(C)(C)O4)n2)cc1OC`, the growth in the assay with T-47D breast was 43.7%; with MDA-MB-435 melanoma, 79.6%; in the assay on SW-620 colon, 79.9%; in the assay on HCT-116 colon it was 61.5%; with HCC-2998 colon, 78.9%; in the assay on KM12 colon, 71.4%.
